TTR transcr act: increases transthyretin transcription | 1.3% of 92,000 active | SH-SY5Y TTR promoter Gaussia luciferase, luminescence; 100% = recombinant luciferase protein wells | AID 1117267 | activation, % at 16.7 µM;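 active means activation above the mean of all tested compounds plus 3 SD, cut at about 9.5% in these data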;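 further: cells exposed to compounds for one day before reading; 0% = median of all test compound wells on the plate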
TTR inh HuH7: decreases TTR transcription in HuH7 cells in activator counter-screen; 4% of 1,100 active; inhibition, % at 16.7 µM; shares compounds with TTR transcr act; HuH7 TTR promoter-Gaussia luciferase reporter, luminescence;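 active means average inhibition above the solvent-only control wells' mean plus 3 SD, cut at about 15% in these data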;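 further: 0% = cells with DMSO only and 100% = cells with inhibitor control FD; inhibitors lower well luminescence so higher value means more inhibition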
TTR act confirm: human TTR transcription activation, confirmation; SHSY5Y TTR promoter Gaussia luciferase, luminescence; 100% = purified Lucia enzyme wells, no cells; AID 1117280; activation, % at 16.7 µM; 1,100 tested, under 10 active; shares compounds with TTR transcr act;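 active means mean activation above a set limit taken from the earlier primary screen, cut at about 11% in these data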;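 further: 0% = DMSO-treated cells and 100% = recombinant Lucia luciferase without cells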
An asterisk follows results filed as active. The full list was thinned out, with hits kept by preference.

SMILES	TTR transcr act	others
C[C@H]1[C@H](c2ccccc2)Oc2cccc(N3CCCC3)c2S(=O)(=O)N1Cc1cccc(F)c1	8
CCn1c(=O)[nH]n(C/C(C)=C\c2c[n+](Cc3ccc4c(c3)OCO4)c(N)[nH]2)c1=O	0
CCOC(=O)[C@@]12CCC3=C1N(CCC3)C(=O)[C@H](CC(=O)NCCC(C)C)C2	-1
Cn1c(=O)c2c(ncn2CC(=O)N2CCN(S(=O)(=O)c3ccc(F)cc3)CC2)n(C)c1=O	-1
OCc1c(Cl)nc2ccccn12	2
COC(=O)[C@]12C[C@H](CC(=O)NCc3cccc4ccccc34)C(=O)N(Cc3ccco3)C1=C[C@H](COCc1ccccc1)O[C@@H]2C	0
COc1cccc(C2CC(=O)Nc3n[nH]c(-c4ccccc4)c32)c1OC (stereo not given)	1
CN(C(=O)c1ccc(NC(=O)Cc2cccc(NC(=O)C3CCN(C(=O)CCc4ccccc4)CC3)c2)cc1)C1CC1	1
O=C(COC(=O)/C=C/c1ccc(F)cc1)NC1CCCCCC1	10*	TTR inh HuH7=-7;TTR act confirm=0
CCOC(=O)[C@@]12CCC3=C1N(CCC3)C(=O)[C@H](CC(=O)N1CCCC1)C2	-1
COC(=O)[C@]12C[C@H](CC(=O)NCc3ccc(C)o3)C(=O)N(Cc3ccc(Cl)cc3Cl)C1=C[C@H](COCc1ccccc1)O[C@@H]2C	0
CCCc1cc(=O)c2ccc(OCC(C)=O)cc2o1	0
CCN(CC)c1ccc(N=Cc2ccc([N+](=O)[O-])o2)cc1	17*	TTR inh HuH7=-2;TTR act confirm=0
Nc1nnc(CSCc2ccccc2Cl)s1	0
COC(=O)[C@]12C[C@H](CC(=O)NCc3cccc(C(F)(F)F)c3)C(=O)N(Cc3ccc4c(c3)OCO4)C1=C[C@H](C(C)C)O[C@@H]2C1CC1	1
CC(=O)OCCN(C)c1cc(SC(C)C)c2nonc2c1[N+](=O)[O-]	18*	TTR inh HuH7=1;TTR act confirm=0
CC(C)(C)C(=O)Nc1nc(NC(=O)C(C)(C)C)nc(-c2ccccc2Cl)n1	10*	TTR inh HuH7=0;TTR act confirm=-1
Cc1cc(NC(=O)CSCC(=O)N(C)Cc2ccc(F)cc2)no1	13*	TTR inh HuH7=-11;TTR act confirm=-1
O=S(=O)(c1ccc(SCCOc2ccc(Cl)cc2)nc1)N1CCCC1	21*	TTR inh HuH7=7;TTR act confirm=-1
COC(=O)C[C@@H]1CC[C@H]2[C@@H](COc3ccc(NC(=O)Nc4cccc(F)c4)cc3C(=O)N2C)O1	-1
Cc1ccc[n+](CC(=O)c2ccc(NC(=O)c3ccccc3)cc2)c1	1
COc1ccc(/C=C/C(=O)C2CC2)cc1Cn1nc(C)c([N+](=O)[O-])c1C	-1
O=C(NCCc1c[nH]c2ccccc12)OCc1cn(-c2ccc(F)cc2)nn1	2
O=C(OCC#CCSc1nnc(-c2cccc3ccccc23)o1)c1cc(F)c(F)c(F)c1	-2
COc1ccc(-c2nnc(SCc3nc4ccccc4s3)n2C(C)C)cc1	-1
SMILES	TTR transcr act	others
C[C@H]1[C@@H](N(C)CC2CCCCC2)CC[C@@]23CCCN2C(=O)CCC[C@@H]13	4
O=C(O)c1ccc(-c2nc3scc(-c4ccccc4)c3c(=O)[nH]2)cc1	5
CCOC(=O)[C@@]12CCCC=C1N(CCc1ccc(Cl)cc1)C(=O)[C@H]2CC(=O)N1CCC(c2ccccc2)CC1	0
O=C(Nc1cc(S(=O)(=O)N2CCOCC2)ccc1N1CCCC1)c1cc2c(s1)CCCC2	0
Cc1ccc(C(C(=O)NC2CCCC2)N(Cc2cccnc2)C(=O)c2snc(C(N)=O)c2N)o1 (stereo not given)	0
COc1ccc(N(CC(=O)Nc2c(C)n(C)n(-c3ccccc3)c2=O)S(=O)(=O)c2ccccc2)cc1OC	12*	TTR inh HuH7=-4;TTR act confirm=1
CCCC/C=C1/[C@@H](CC)N(Cc2ccc(OC)cc2OC)C2=N[C@H](c3ccccc3)CC(=O)N21	2
COc1cc2cc(CN(CCO)C(=O)c3cccs3)c(=O)[nH]c2cc1OC	33*	TTR inh HuH7=-11;TTR act confirm=0
COC(=O)C[C@@H]1CC[C@@H]2[C@@H](COc3ccc(NC(=O)Nc4ccc(F)cc4)cc3C(=O)N2C)O1	-2
CC1(C)OC2OC(COC(=O)c3ccc([N+](=O)[O-])cc3)C3OC(C)(C)OC3C2O1 (stereo not given)	0
Cc1ccccc1CN1CCCCC(NC(=O)c2ccccc2C(F)(F)F)C1=O (stereo not given)	1
CCCCNC(=O)C[C@H]1C[C@@]2(C(=O)OC)C(=C[C@H](C(C)C)O[C@@H]2C2CC2)N(CCc2ccc(OC)c(OC)c2)C1=O	0
CCOc1cc(C2NC(=O)NC(C)=C2C(=O)OC(C)CC)cc(Br)c1O (stereo not given)	2
COc1ccc(-c2noc(CCC(=O)Nc3nc4ccccc4s3)n2)cc1	6
CCOC(=O)[C@@H]1CSCCS(=O)(=O)N1Cc1ccc(C(F)(F)F)cc1	-1
CN(C)c1ccc(Cn2c(=O)n(Cc3ccc(C(=O)NCC4COC4)cc3)c(=O)c3ccccc32)cc1	-1
Cc1csc(C(=O)NCC(=O)NNC(=O)c2cccc(Cl)c2)c1	0
CCOC(=O)Cn1nc(-c2ccccc2)ccc1=O	0
CC1CCCN(CC(=O)N2c3ccccc3Sc3ccccc32)C1 (stereo not given)	15*	TTR inh HuH7=0;TTR act confirm=0
COC(=O)C1CN(CCO)CCS(=O)(=O)N1Cc1cn(Cc2ccccc2Br)nn1 (stereo not given)	4
COc1ccc(NC(=S)Nc2ccc(S(=O)(=O)N3CCCCC3)cc2)cc1	12*	TTR inh HuH7=12;TTR act confirm=0
C=CCN(C(=O)[C@@H](C1CC1)[C@@H](O)c1ccc(Cl)cc1)c1ccccc1	1
CCOc1cc(CNCCN2CCOCC2)ccc1OCc1ccccc1Cl	27*	TTR inh HuH7=-7;TTR act confirm=-1
Cn1cccc1/C=N/n1c(-c2ccc(Cl)cc2)n[nH]c1=S	-5
CC(C)[C@H](NC(=O)OCc1ccccc1)C(=O)N[C@@H](Cc1ccccc1)C1(O)CN(C)C(C(=O)NCc2ccccn2)CO1 (stereo not given in full)	1
SMILES	TTR transcr act	others
COc1ccc2cc3c(N)nn(C(=O)c4ccc(Cl)c([N+](=O)[O-])c4)c3nc2c1	-1
O=C(N/N=C\C=C\c1ccco1)c1cc(-c2ccc3ccccc3c2)n[nH]1	3
CCOc1ccc(S(=O)(=O)N2CCN(C(=O)Cc3ccc(S(=O)(=O)N4CCOCC4)s3)CC2)cc1	3
COc1ccc(CCNC(=O)c2ccc(-c3ccc([N+](=O)[O-])cc3Cl)o2)cc1OC	-2
CC1=CC(=O)N(c2cccc3c(N4C(=O)C=C(C)C4=O)cccc23)C1=O	2
O=C(OCC#CCSc1nnc(-c2cccc3ccccc23)o1)c1ccccc1F	2
CSc1ccccc1NC(=O)CN(C)CC(=O)Nc1ccc(Cl)cc1F	-1
CC(C)(C)CC(=O)NCc1ccc(F)cc1	15*	TTR inh HuH7=-15;TTR act confirm=-1
O=C(NC1CC1)C(Cl)c1ccccc1 (stereo not given)	0
C[C@H]1[C@@H](OC(=O)NCc2cccc(C(F)(F)F)c2)CC[C@@]23CCCN2C(=O)CCC[C@@H]13	3
CCCCCCNC(=O)CCNC(=O)c1cc(OC)c(OC)c(OC)c1	-1
CCN1CCN(c2nc(-c3ccccn3)nc3ccccc23)CC1	11*	TTR inh HuH7=0;TTR act confirm=-1
CN1C2=N[C@@H](c3ccc4c(c3)OCO4)CC(=O)N2/C(=C\c2ccccc2)[C@H]1c1ccccc1	0
COC(=O)CN1C(=O)N(c2ccccc2)C(N(O)C(=O)Nc2ccccc2)C1(C)C (stereo not given)	2
